Laboratory results taken from ChEMBL document CHEMBL3433997, “St. Jude Leishmania screening dataset” (2016).

Each molecule was assayed against Glucose transporter (Leishmania mexicana) (UniProt O61059) (assay: ST_JUDE_LEISH: Cytotoxicity at 2uM final concentration against transgenic Leishmania Mexicana promastigotes LmGT2 that are glucose transport deficient and complemented with the L. Mexicana glucose transporter 2. Activity is measured by DNA content using SYBR green in vitro).
Format: functional

SMILES	inhibition [%]
CCC[C@@H]([C@@H](Cc1ccc(C)s1)C(=O)N[C@@H](CNC(C)=O)C(=O)Nc1nccs1)N(O)C=O	8.72
CCN1CCN(C(=O)NC(C(=O)N(C)Cc2ccc(-c3ccc(C(F)(F)F)cc3)cc2)c2cccs2)C(=O)C1=O (stereo not given)	1.3
c1ccc2c(c1)ncn2-c1ccnc(Nc2ccncc2)n1	6.75
Clc1ccc(-c2ccc(C=NNc3nc(=Nc4ccccc4)[nH]c(=Nc4ccccc4)[nH]3)o2)cc1Cl	7.88
CC(C)[C@H](NC(=O)c1ccc(O)c(-c2ccc(Cl)c(Cl)c2)c1)C(=O)NCCN1CCCC1	0.36
Cc1cc(N2CCC(C)CC2)nc2cc(O)ccc12	0.89
CCCCC1(c2ccc(F)cc2)NC(=O)N(CC(=O)c2cc(C)n(Cc3ccco3)c2C)C1=O (stereo not given)	-0.26
Cc1cc(N)c2cc(NC(=O)c3ccc4ccccc4c3)ccc2n1	3.57
CCCC(C)Nc1nc(C)cc(N[C@@H](Cc2ccccc2)C(=O)NCCc2ccccc2)n1 (stereo not given in full)	-0.17
c1cc(CNC2CCCC2)cc(-c2ccc(CNc3ccc4ncccc4c3)cc2)c1	-2.51
COc1cc(OC)c(NC(=O)COc2ccc(C)cc2)cc1Cl	3.07
CCn1cc(CN2CCCC(C(=O)Nc3ccc(-c4nc5ccccc5[nH]4)cc3)C2)cn1 (stereo not given)	2.06
CCn1c(-c2nonc2N)nc2c(-c3ccccc3)ncc(OCCCCNCCc3ncc[nH]3)c21	-0.64
O=C(Nc1cccc(C(F)(F)F)c1)Nc1ccc(Cl)c(C(F)(F)F)c1	-0.99
OC(CNCc1cccc(Oc2ccc(Cl)cc2)c1)c1cc(C(F)(F)F)cc(C(F)(F)F)c1 (stereo not given)	-2.95
Cc1ccc2[nH]cc(/C=C/C(=O)NC3CCC(CCN4CCc5ccc(C#N)cc5CC4)CC3)c2c1 (stereo not given)	-2.82
O=C(NCc1ccco1)c1ccc(S(=O)(=O)c2ccc(Cl)cc2)cc1	0.06
N#Cc1ccc(N(CCOc2ccc3c(c2)CCC(=O)N3)Cc2ccccc2C(F)(F)F)cc1C(F)(F)F	5.81
COC(=O)c1cccc(CNCc2ccc(-c3ccc(-c4nc5cccc(C)c5[nH]4)s3)cc2)c1	1.56
N=C(N)NC(=O)Nc1cc(Cl)c(Cl)c(C(F)(F)F)c1	1.58

SMILES	inhibition [%]
Cc1cc(-c2cnc(N)c(-c3ccc(N4CCN(C)CC4)nc3)c2)cc(C)c1O	0.74
CC(C)(C)c1ccc(CNC(=O)COc2ccc(-c3nnc(-c4cccc([N+](=O)[O-])c4)o3)cc2[N+](=O)[O-])cc1	-0.93
CCCC(=O)NC(c1ccc(C(C)C)cc1)c1ccc2cccnc2c1O (stereo not given)	0.65
Cc1cc(NC(=O)c2cccs2)ccc1OC1CCN(Cc2ccc(C#N)cc2)C1 (stereo not given)	3.26
COc1cc(F)c2ncc(Cl)c([C@H](O)CN3CCC(NCc4cc5c(cn4)OCCO5)CC3)c2c1	2.15
CN1CCN(CCCN(Cc2csc(-c3ccc(CNCc4ccccc4)cc3)n2)S(=O)(=O)c2cccc3cccnc23)CC1	4.06
CCCCC(CC)CN1C(=O)C(c2ccccc2)(c2ccccc2)N=C1N (stereo not given)	2.42
COc1ccc(NC(=O)C2c3ccccc3C(=O)N(C3CCCC3)C2c2cccs2)cc1 (stereo not given)	5
COc1cc(Nc2nccc(NCC(O)c3ccc(C(F)(F)F)cc3)n2)cc(OC)c1OC (stereo not given)	2.81
CN(C)CCNC(=O)N1CCCN(c2ncnc3cc(-c4ccccc4)sc23)CC1	6.1
Cc1nc2nc(N)nc(N)c2c(C)c1Cc1cccc(C(N)=O)c1	-1.43
CCn1cnc2c(N3CCCCS3(=O)=O)cc(C(=O)N[C@@H](Cc3ccccc3)[C@H](O)CNC3CCOCC3)cc21	3.34
N#Cc1ccc(-c2ccc3nc(N4CCCN(C5CCC5)CC4)ccc3c2)cc1	6.34
CN1CCCN(Cc2ccc(-c3ccc(NC(=O)c4cccc(C#N)c4)cc3)cc2)CC1	0.78
CCNc1cc(CC)nc(Nc2ccc(C)cc2)n1	17.9
CCCN(Cc1nnc(-c2cccs2)o1)C(=O)C1COc2ccccc2O1 (stereo not given)	1.58
CCCCCCCCn1c2c(c(=N)c3c1CCC3)CCC2	89.9
c1ccc(CN2CCC(NCc3ccccc3-c3ccc(CNCc4ccc5c(c4)OCO5)cc3)CC2)cc1	9.54
c1ccc(COc2ccc(Cn3ccc(-c4ccc(-n5ccnc5)cc4)n3)cc2)cc1.c1ccc(COc2ccc(Cn3nccc3-c3ccc(-n4ccnc4)cc3)cc2)cc1	1.48
COc1ccc(NC(=O)c2c(NC(=O)c3cccs3)sc3c2CCCC3)cc1	5.21
